{"source": "paper PMC3795721", "about": "“Screening for Protein-DNA Interactions by Automatable DNA-Protein Interaction ELISA”"}
{"molecular_target": "AT4G31550 (Arabidopsis thaliana, UniProt Q9SV15 228-325)", "sequence (Q9SV15 228-325)": "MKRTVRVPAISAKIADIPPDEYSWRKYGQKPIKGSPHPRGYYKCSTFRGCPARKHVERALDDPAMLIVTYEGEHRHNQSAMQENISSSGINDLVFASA", "assay": "DPI-ELISA; DPI-ELISA, streptavidin 384-well plate, 1-2 pmol biotinylated dsDNA per well, crude native E. coli extract, anti-His detection; buffer as in Brand et al. [46],; high values mean tight binding", "conditions": "tags: C-terminal His (pET-DEST42); label: 5' biotin on forward strand; dsDNA, one strand shown", "units": {"binding signal": "absorbance"}}
{"sequence": "AAAAAAACTCAACTAGTGAACCACCAAAA", "binding signal": "0.625 ± 0.0636"}
{"sequence": "AAAAAACCCCAGATTTCCAGCAGTTCAAAA", "binding signal": "0.945 ± 0.629"}
{"sequence": "AAAAAAATCCGATCGATGCATATATAAAA", "binding signal": "0.725 ± 0.106"}
{"sequence": "AAAAAAACGGGTTGTGAATGTGGAAGAAAA", "binding signal": "0.575 ± 0.148"}
{"sequence": "AAAAAACTACTACCTTTGCCTAAGCGAAAA", "binding signal": "0.685 ± 0.0919"}
{"sequence": "AAAAAATCGCGAACGTACGTCCGCGGAAAA", "binding signal": "0.51 ± 0.113"}
{"sequence": "AAAAAATCGCACTGCCGCCGATGGCTAAAA", "binding signal": "0.625 ± 0.134"}
{"sequence": "AAAAAAGTGTGTGGCTCAGGATTCCCAAAA", "binding signal": "0.55 ± 0.0849"}
{"sequence": "AAAAAAACCCTGTGTCGGCCGATAAAAAA", "binding signal": "0.58 ± 0.099"}
{"sequence": "AAAAAACTACAACCTGCGCGGTGGTCAAAA", "binding signal": "0.775 ± 0.0636"}
{"sequence": "AAAAAAGTCTCACCTTTAGTCTTAATAAAA", "binding signal": "0.64 ± 0.0283"}
{"sequence": "AAAAAAACATCCACACCCGCGGCGCGAAAA", "binding signal": "0.56 ± 0.141"}
{"sequence": "AAAAAACATGTCGCACCTGTACTAACAAAA", "binding signal": "0.66 ± 0.127"}
{"sequence": "AAAAAACACTGCACTATTGGGAGTTCAAAA", "binding signal": "0.615 ± 0.177"}
{"sequence": "AAAAAAATCACGGTTCGACCTCCAGCAAAA", "binding signal": "0.7 ± 0.127"}
{"sequence": "AAAAAATTACGTTTGTATTTGTAAAA", "binding signal": "0.555 ± 0.0636"}
{"sequence": "AAAAAATTCAGAGCTTCGAGGTTCCGAAAA", "binding signal": "0.66 ± 0.0707"}
{"sequence": "AAAAAATTCGGGACTAGTAGTGGTGAAAAA", "binding signal": "0.605 ± 0.0778"}
{"sequence": "AAAAAATGCAACGCTCCTTTCCCGCTAAAA", "binding signal": "0.535 ± 0.106"}
{"sequence": "AAAAAAATGTTCAAGCTCGATCTACAAAAA", "binding signal": "0.63 ± 0.127"}
{"sequence": "AAAAAATAAGTAACCGAACGAAACTCAAAA", "binding signal": "0.75 ± 0.269"}
{"sequence": "AAAAAAGGAAGTACTGACGATCTGGAAAAA", "binding signal": "0.615 ± 0.148"}
{"sequence": "AAAAAAGGTGAGGAAGTTGGGTATGGAAAA", "binding signal": "0.64 ± 0.0566"}
{"sequence": "AAAAAATGGGGCTCTGGCCCACCGTAAAAA", "binding signal": "0.525 ± 0.0778"}
{"sequence": "AAAAAATCCGTTCCCATTTGTCCGTCAAAA", "binding signal": "0.58 ± 0.0849"}
{"sequence": "AAAAAATCCCTGCTCCCCTGGTTCCTAAAA", "binding signal": "0.45 ± 0.141"}
{"sequence": "AAAAAACTGGATGCGCTCACCAGTTAAAAA", "binding signal": "0.52 ± 0.099"}
{"sequence": "AAAAAAGCCGTGGGTGATGGTCACAGAAAA", "binding signal": "0.56 ± 0.113"}
{"sequence": "AAAAAACCGAGTGTTGCCAGTTGCAGAAAA", "binding signal": "0.655 ± 0.0919"}
{"sequence": "AAAAAAGGCCTTCGCTCGTGTTTACGAAAA", "binding signal": "0.4 ± 0.0424"}
{"sequence": "AAAAAAGTGTTTGTGCTTCTCTCTGTAAAA", "binding signal": "0.58 ± 0.0707"}
{"sequence": "AAAAAAAGTTGTACTTATTATACTTTAAAA", "binding signal": "0.53 ± 0.113"}
{"sequence": "AAAAAACCCGGTTGGAGAAAATAATTAAAA", "binding signal": "0.55 ± 0.127"}
{"sequence": "AAAAAATCCATTCTTCGCGTTTATCCAAAA", "binding signal": "0.53 ± 0.0849"}
{"sequence": "AAAAAAATTCGCAACCCTCACGTTCGAAAA", "binding signal": "0.67 ± 0.0566"}
{"sequence": "AAAAAAGTCCATAAACTAAATTGGATAAAA", "binding signal": "0.525 ± 0.0495"}
{"sequence": "AAAAAATCAGTCTGAGACTTACAACTAAAA", "binding signal": "0.84 ± 0.283"}
{"sequence": "AAAAAAAATTAGTCTCTTCGTCTCCCAAAA", "binding signal": "0.575 ± 0.106"}
